HCMV antiviral – inhibitors of human cytomegalovirus | hit rate 4.5% among 410,000 | AID 1259415 | HFF cells, HCMV-luciferase reporter, 72 h; hits give low values | activity change, negative = inhibition, % at 57.5 µM; in the data active means activity change below about -60%; inconclusive means no clear call, values can overlap the other calls; inactive means above about -39%
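Two-dose cell screen: HFF monolayers treated with compounds and infected with luciferase-expressing HCMV at 1 PFU/cell, 72 h at 37C, then lysed for luciferase measurement.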
Marburg entry inh – blocks Marburg virus binding to or entry into cells; Marburg virus pseudotyped entry inhibition, cell reporter; Potency, µM (doses to about 37.8 µM), inactives show at the highest dose activity change, negative = inhibition, most hits filed as inhibitors; hit rate 1.8% among 300,000; calls by dose curve; tested in HEK293 cells; further: potency means the concentration at half of the fitted maximal effect
FMDV inh – antivirals against foot and mouth disease virus; FMDV antiviral cell-based qHTS; Potency, µM (doses to about 57.9 µM), inactives show at the highest dose activity change, negative = inhibition, usual class: inhibitors; hit rate 1.2% among 410,000; AID 1159524; calls by dose curve; tested in HEK293T cells; further: read-out not given here; potency means the concentration at half of the fitted maximal effect; nearly all actives have a fitted effect of over 45% in size
HCV inhibitor – inhibitors of hepatitis C virus infection; Huh7.5.1 HCVcc-Cre infection, luciferase reporter, 44 h; Potency, µM (titrated, usually from 41.8 µM), for the others: at the top dose activity change, negative = inhibition, most hits filed as inhibitors; hit rate 3.4% among 340,000; active means well fitted inhibition curve with a large enough effect; inconclusive means small, poorly fitted or top-dose-only effect, or another doubt; inactive means no such curve, though single readings can be large or run the other way; further: potency means the concentration at half of the fitted maximal effect
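Reporter virus HCVcc-Cre (~0.5 moi) infects cells exposed to compound; seeding density 1,000 cells/well with 4 h settling beforehand. Luminescence, 15 sec read, taken 44 h post-infection following a 15 min RT substrate incubation.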
Lassa entry inh – Lassa virus entry inhibition; AID 540256; Lassa virus pseudotype entry inhibition, cell reporter; hit rate 1.2% among 300,000; Potency, µM (series often up to 37.9 µM), for inactives: top-dose activity change, negative = inhibition, actives largely listed as inhibitors; calls by dose curve; tested in HEK293 cells; further: potency means the concentration at half of the fitted maximal effect; nearly all actives have a fitted effect of over 50% in size
An asterisk follows results filed as active; ? = inconclusive; . = no result shown; ! = a repeat was not active; [ ] = dose if it differs, or a comment. The list is not random: actives were taken first. Their share in the collection is about 7.9%. On the % scale 0 is the no-effect control and ±100 the full control effect.

SMILES	HCMV antiviral	Marburg entry inh	FMDV inh	HCV inhibitor	Lassa entry inh
CC(C)(C)N(Cc1ccccc1)C(=O)COC(=O)C1CCN(c2ccc(C(F)(F)F)cn2)CC1	0	.	?	3%	.
CC(C)(C)Nc1oc(-c2ccccc2)nc1-c1ccccc1	.	8%[14.2 µM]	.	.	.
COc1ccc(C(=O)c2ccc(Cl)cc2)c(OC)c1OC	2	16%	-2%	-8%	?
COCc1c(C(=O)N2CCN(C3CCCCC3)CC2)cnn1-c1ncc(C)c(-c2cccs2)n1	.	.	-1%	.	.
COc1ccc(C2CC(=O)c3cc(-c4nc(-c5cccc([N+](=O)[O-])c5)cs4)c(=O)n(-c4ccc(C)c(C)c4)c3C2)cc1 (stereo not given)	4	14%[46.1 µM]	-12%	.	-23%[46.1 µM]
Cc1cccc(-n2c(/C=C/c3ccccn3)nc3ccccc3c2=O)c1	-101*	.	?	?	.
COc1ccc(CN2CCN(Cc3c[nH]c4ccccc34)CC2CCO)c(F)c1 (stereo not given)	77	?	-27%	?	-22%
CC(=O)Nc1cccc(NC(=O)CSc2nc(=O)n(CCN3CCOCC3)c3c2CCC3)c1	-22	?	-24%	9%	3%
COCCCn1c(-c2ccc(S(=O)(=O)N3CCOCC3)cc2)csc1=Nc1ccccc1	-88*!	27%	11µM*	?	-3%[46.1 µM]
Cc1ccc(-c2nc(SCC(=O)NCc3ccco3)c3c(=O)n(C)c(=O)n(C)c3n2)cc1	4	.	-48%	.	-6%[46.1 µM]
COc1ccc(NC(C)C(=O)N/N=C/c2ccccc2OCc2cccc(Br)c2)cc1 (stereo not given)	14	?	-16%	11µM*	11µM*
CC(=O)Nc1ccc(C(=O)Nc2ccc(S(=O)(=O)Nc3nccc(C)n3)cc2)cc1	-13	.	-10%	5%	.
COc1ccc2[nH]c(=O)c(CN(Cc3ccco3)C(c3nnnn3Cc3ccccc3)C(C)C)cc2c1 (stereo not given)	-98*	13µM*	?	?	?
COc1ccc(-c2nn(-c3cccc([N+](=O)[O-])c3)c3c2cnc2cc4c(cc23)OCO4)cc1	2	.	-5%	.	17%[46.1 µM]
CCCNC(=O)C(Cc1ccc(I)cc1)NC(=O)c1ccc(C#N)cc1 (stereo not given)	-11	.	9%	13%	.
Cn1cc(CN2CCN(c3ccccc3)CC2)c2ccccc21	8	15µM*	-11%	?	-18%
CC/C(=N\Nc1ccccc1)c1c(O)n(C)c(=O)n(C)c1=O	2	0%	?	-8%	-1%
CC1CCc2c(sc(NC(=O)CCC(=O)O)c2C(=O)NC2CC2)C1 (stereo not given)	-35	24%[46.1 µM]	5%	11%	-2%[46.1 µM]
C/C(Cl)=C\Cn1c(NCCc2ccccc2)nc2c1c(=O)n(C)c(=O)n2C	-95*	3.7µM*	.	2.5µM*	4.6µM*
C=CCOC(=O)N[C@H](C(C(=O)OC)=C(C)NCc1ccccc1)c1cccc(OC)c1	.	-13%[14.2 µM]	.	.	.
Cc1c([C@@H](Nc2ccccn2)c2ccccc2)c(=O)n(-c2ccccc2)n1C	.	22%	.	.	.
Cc1cccc(C)c1NC(=O)Cn1nnc(C(=O)Nc2ccc(F)cc2F)c1N	-65*	.	-9%	-11%	.
c1ccc(N2CCN(c3nc(-c4ccccn4)nc4ccccc34)CC2)cc1	-99*	?	?	3.2µM*	?
O=C(Nc1ccc(Oc2cccnc2)cc1)C1CCN(Cc2cc(Cl)ccc2O)CC1	-83*	.	7.9µM*	?	.
CCCN1[C@@H]2c3cccc(=O)n3C[C@H]1[C@H](CO)[C@H]2C(=O)NC1Cc2ccccc2C1	-10	.	.	.	.
SMILES	HCMV antiviral	Marburg entry inh	FMDV inh	HCV inhibitor	Lassa entry inh
CCN(CC)S(=O)(=O)c1ccc(/C=C/C(=O)Nc2ccc(F)c(F)c2F)cc1	-64*	?	?	1.4µM*	?
COc1cnc(-c2ccccn2)nc1N(C)c1ccccc1	-98*	?	8%	10µM*	?
CCc1ccc(NC(=O)C(CC)n2c(=O)c(-c3ccccc3NC(C)=O)nc3ccccc32)cc1 (stereo not given)	-91*	3%[46.1 µM]	?	.	14%[46.1 µM]
COc1ccc(NS(=O)(=O)c2ccc(-c3coc(C)n3)cc2)cc1OC	-92*	.	-28%	?	.
Cn1c2ccccc2c2cc(/C=N/NC(=O)c3ccccc3F)ccc21	-3	.	-6%	14µM*	.
Cc1cc(N2CCCC2=O)ccc1S(=O)(=O)NCCOc1ccccc1	-68*	?	-1%	?	?
Cc1nc2ccccc2c2oc(C(=O)Nc3ccc4c(c3)OCCO4)cc12	-31	.	-28%	13µM*	.
COc1ccc(NC(=O)c2cc(F)cc(F)c2)cc1S(=O)(=O)N1CCCCC1	?	?	-25%	10µM*	-29%[46.1 µM]
O=C(Nc1ncc(Cc2ccccc2Cl)s1)c1ccc(-c2cccc([N+](=O)[O-])c2)o1	-63*	6%	?	22µM*	.
O=C(Nc1cccc(-c2cccc(Cl)c2)c1)C1CCN(Cc2ccccn2)CC1	-74*	?	-20%	10µM*	10µM*
C=CCN1C(=O)c2ccc(C(=O)N3CCN(S(=O)(=O)c4cccc(F)c4)CC3)cc2C1=O	-21	-8%	-31%	9%	?
COc1ccc(-n2cc(CNC3CCC(O)CC3)c(-c3cccc(F)c3)n2)cc1 (stereo not given)	-27	18µM*	-13%	-9%	-17%
Cc1ccc(C)c(NC(=O)c2cc(S(=O)(=O)N3CCN(c4cccc(Cl)c4)CC3)ccc2F)c1	-24	.	29%	.	3%[46.1 µM]
COc1ccc(O)c(C2=Nc3ccccc3N=C(c3ccccc3)C2)c1	-21	?	25µM*!	3%	16%
CCNc1ncc2nc(-c3ccc(Cl)cc3)c(=O)n(C)c2n1	.	.	30%	.	.
CC(C)C(NS(C)(=O)=O)c1nnc2n1CCN(Cc1ccnc3ccccc13)CC2 (stereo not given)	.	.	-5%	.	.
Cc1cc(C)c(CN2CCN(C(=O)Cn3cnc4c(NCc5ccccc5)ncnc43)CC2)c(C)c1	-31	.	8.9µM*	?	.
COc1cc(OC)cc(C(=O)O/N=C(\N)c2ccccn2)c1	-61*	.	-1%	?	.
COc1ccc(CNC(=O)C(C)n2nc(C)c3c(C)n(-c4ccc(C)cc4)nc3c2=O)cc1 (stereo not given)	-68*	-24%[46.1 µM]	?	?	-22%[46.1 µM]
COc1cccc(NC(=O)c2nc(SC)ncc2Cl)c1	-3	24%[46.1 µM]	-3%	12%	0%[46.1 µM]
COc1ccc2cc(CN(C(=O)Nc3ccccc3OC)C3CCCC3)c(=O)[nH]c2c1	0	8.9µM*	-20%	?	?
CCOC(=O)C1CCCN(C(=O)c2ccc(S(=O)(=O)NCc3ccco3)cc2)C1 (stereo not given)	-16	-29%	-22%	6%	1%
COCc1nc2oc3ccc(C)cc3c(=O)c2cc1C(=O)OC	-71*	?	-10%	-8%	?
CCOC(=O)c1ccc(N2C(=O)c3n[nH]c(-c4ccco4)c3C2c2cccc(O)c2)cc1 (stereo not given)	14	?	25µM*	.	?
CCOc1ccc(C(=O)C2CCN(CC(=O)Nc3ccccc3N3CCOCC3)CC2)cc1	?	?	-22%	?	18µM*
CCOc1ccc(-n2nc3ccc(NC(=O)Cc4ccccc4)cc3n2)cc1	-107*	.	22µM*	.	-7%[46.1 µM]
O=S(=O)(NCC1CN(S(=O)(=O)c2c(F)cccc2F)C1)c1ccc2c(c1)OCCO2	-62*	.	10%	.	.
